# From the supplement of paper PMC8728848
# Many of the other results were omitted from the sample, so the strongest signals are more common in it than they were.
# How the values were obtained:
# Experiment in all cases: glycan array binding signal (z-score within array); higher = stronger binding
# Conditions in all cases: glycan notation: IUPAC condensed, linker removed
# [1] = target: Fuc(a1-2)Gal(b1-4)GlcNAc(b1-3)[Fuc(a1-2)Gal(b1-4)GlcNAc(b1-6)]GalNAc
# How it was run: (§1)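 Negative Z-scores can be read as non-binding. The Z-score is calculated within each array and then averaged across arrays of one protein sequence at different concentrations or buffers and across linkers. Arrays, 3228 in all, were curated from the Consortium for Functional Glycomics database and kept only where the protein sequence was available.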
# [2] = target: Fuc(a1-2)Gal(b1-4)[Fuc(a1-3)]GlcNAc(b1-3)Gal(b1-4)[Fuc(a1-3)]GlcNAc(b1-3)Gal(b1-4)[Fuc(a1-3)]GlcNAc
# How it was run: as §1
# [3] = target: Fuc(a1-2)[Gal(a1-3)]Gal(b1-4)[Fuc(a1-3)]GlcNAc
# How it was run: as §1
# [4] = target: Fuc(a1-2)[GalNAc(a1-3)]Gal(b1-3)GlcNAc(b1-3)GalNAc
# How it was run: as §1
# [5] = target: Fuc(a1-2)[GalNAc(a1-3)]Gal(b1-4)Glc
# How it was run: as §1
# [6] = target: Fuc(a1-2)[GalNAc(a1-3)]Gal(b1-4)GlcNAc(b1-3)[Fuc(a1-2)[GalNAc(a1-3)]Gal(b1-4)GlcNAc(b1-6)]GalNAc
# How it was run: as §1
# [7] = target: Fuc(a1-3)[Gal(b1-4)]Glc6S
# How it was run: as §1
# [8] = target: Fuc(a1-3)[Gal3S(b1-4)]GlcNAc
# How it was run: as §1
# [9] = target: Fuc(a1-3)[GalNAc(b1-4)]GlcNAc6S
# How it was run: as §1
# Gal(a1-3)Gal(b1-4)Glc = target: Gal(a1-3)Gal(b1-4)Glc
# How it was run: as §1
# [10] = target: Gal(a1-3)Gal(b1-4)GlcNAc(b1-6)GalNAc
# How it was run: as §1
# [11] = target: Gal(a1-3)[Gal(a1-4)]Gal(b1-4)GlcNAc
# How it was run: as §1
# [12] = target: Gal(b1-3)GalNAc(b1-4)Gal(b1-4)Glc
# How it was run: as §1
# [13] = target: Gal(b1-3)GlcNAc(b1-2)Man(a1-3)[GlcNAc(b1-4)][Gal(b1-3)GlcNAc(b1-2)Man(a1-6)]Man(b1-4)GlcNAc(b1-4)GlcNAc
# How it was run: as §1
# [14] = target: Gal(b1-3)[Fuc(a1-4)]GlcNAc(b1-3)Gal(b1-4)[Fuc(a1-3)]GlcNAc
# How it was run: as §1
# [15] = target: Gal(b1-4)GalNAc(a1-3)[Fuc(a1-2)]Gal(b1-4)GlcNAc
# How it was run: as §1
# Gal(b1-4)Glc6S = target: Gal(b1-4)Glc6S
# How it was run: as §1
# [16] = target: Gal(b1-4)GlcNAc(b1-2)Man(a1-6)[Man(a1-3)]Man(b1-4)GlcNAc(b1-4)GlcNAc
# How it was run: as §1
# [17] = target: Gal(b1-4)GlcNAc(b1-2)[Gal(b1-4)GlcNAc(b1-6)]Man(a1-6)[Gal(b1-4)GlcNAc(b1-2)Man(a1-3)]Man(b1-4)GlcNAc(b1-4)[Fuc(a1-6)]GlcNAc
# How it was run: as §1
# [18] = target: Gal(b1-4)GlcNAc(b1-2)[Gal(b1-4)GlcNAc(b1-6)]Man(a1-6)[GlcNAc(b1-4)][Gal(b1-4)GlcNAc(b1-2)Man(a1-3)]Man(b1-4)GlcNAc(b1-4)GlcNAc
# How it was run: as §1
# [19] = target: Gal(b1-4)GlcNAc(b1-3)Gal(b1-4)GlcNAc(b1-3)Gal(b1-4)GlcNAc(b1-3)Gal(b1-4)GlcNAc(b1-2)[Gal(b1-4)GlcNAc(b1-3)Gal(b1-4)GlcNAc(b1-3)Gal(b1-4)GlcNAc(b1-3)Gal(b1-4)GlcNAc(b1-6)]Man(a1-6)[Gal(b1-4)GlcNAc(b1-3)Gal(b1-4)GlcNAc(b1-3)Gal(b1-4)GlcNAc(b1-3)Gal(b1-4)GlcNAc(b1-2)Man(a1-3)]Man(b1-4)GlcNAc(b1-4)[Fuc(a1-6)]GlcNAc
# How it was run: as §1
# [20] = target: Gal3S(b1-4)[Fuc(a1-3)]GlcNAc6S
# How it was run: as §1
# Gal3S6S(b1-4)GlcNAc6S = target: Gal3S6S(b1-4)GlcNAc6S
# How it was run: as §1
# Gal4S(b1-4)GlcNAc = target: Gal4S(b1-4)GlcNAc
# How it was run: as §1
# Gal4S6S(b1-4)GlcNAc = target: Gal4S6S(b1-4)GlcNAc
# How it was run: as §1
# Gal6S(b1-3)GlcNAc6S = target: Gal6S(b1-3)GlcNAc6S
# How it was run: as §1
# GalNAc(b1-4)GlcNAc = target: GalNAc(b1-4)GlcNAc
# How it was run: as §1
# GalNAc(b1-4)GlcNAc6S = target: GalNAc(b1-4)GlcNAc6S
# How it was run: as §1
# GalNAc6S(b1-4)GlcNAc = target: GalNAc6S(b1-4)GlcNAc
# How it was run: as §1
# [21] = target: GlcNAc(b1-2)Man(a1-3)[GlcNAc(b1-2)Man(a1-6)]Man(b1-4)GlcNAc(b1-4)GlcNAc
# How it was run: as §1
# [22] = target: GlcNAc(b1-2)[GlcNAc(b1-6)]Man(a1-6)[GlcNAc(b1-2)Man(a1-3)]Man(b1-4)GlcNAc(b1-4)[Fuc(a1-6)]GlcNAc
# How it was run: as §1
# [23] = target: GlcNAc(b1-2)[GlcNAc(b1-6)]Man(a1-6)[GlcNAc(b1-4)][GlcNAc(b1-2)Man(a1-3)]Man(b1-4)GlcNAc(b1-4)GlcNAc
# How it was run: as §1
# [24] = target: GlcNAc(b1-4)[GlcNAc(b1-6)]GalNAc
# How it was run: as §1
# GlcNAc(b1-6)GalNAc = target: GlcNAc(b1-6)GalNAc
# How it was run: as §1
# [25] = target: GlcNAc6S(b1-3)Gal(b1-4)GlcNAc
# How it was run: as §1
# [26] = target: Man(a1-2)Man(a1-2)Man(a1-6)[Man(a1-3)]Man
# How it was run: as §1
# [27] = target: Man(a1-2)Man(a1-6)[Man(a1-3)]Man(a1-6)[Man(a1-2)Man(a1-2)Man(a1-3)]Man
# How it was run: as §1
# [28] = target: Man(a1-3)[Man(a1-6)]Man(a1-6)[Man(a1-3)]Man(b1-4)GlcNAc(b1-4)GlcNAc
# How it was run: as §1
# [29] = target: Neu5Ac(a2-3)Gal(b1-3)GlcNAc(b1-6)GalNAc
# How it was run: as §1
# [30] = target: Neu5Ac(a2-3)Gal(b1-3)[GlcNAc(b1-6)]GalNAc
# How it was run: as §1
# [31] = target: Neu5Ac(a2-3)Gal(b1-4)GlcNAc(b1-3)Gal(b1-4)[Fuc(a1-3)]GlcNAc
# How it was run: as §1
# [32] = target: Neu5Ac(a2-3)Gal(b1-4)[Fuc(a1-3)]GlcNAc(b1-3)Gal
# How it was run: as §1
# [33] = target: Neu5Ac(a2-3)Gal6S(b1-4)[Fuc(a1-3)]GlcNAc
# How it was run: as §1
# [34] = target: Neu5Ac(a2-6)Gal(b1-4)GlcNAc(b1-2)Man(a1-3)Man(b1-4)GlcNAc(b1-4)GlcNAc
# How it was run: as §1
# [35] = target: Neu5Ac(a2-6)Gal(b1-4)GlcNAc(b1-6)GalNAc
# How it was run: as §1
# [36] = target: Neu5Ac(a2-8)Neu5Ac(a2-8)Neu5Ac
# How it was run: as §1
# Neu5Gc(a2-6)GalNAc = target: Neu5Gc(a2-6)GalNAc
# How it was run: as §1
binder,measurement,setting,value
"AT1G73650(15) (Arabidopsis thaliana), F4HRY1 (protein) MGTVLDSHFLALTAIVTVIYQFIFFVITALFKFDQVTDFAGSTNFVILAVLTLVLKASWHFRQIVLTLLVVVWGLRLGIFLLMETRILQWGEDRRFDEQRGNIVRLIIFWTLQAVWVWTVSLPLTLVNASDGGGSLKPADVIGWTMETWVFGFLIEAAADQQKLSFKNSPENRGKWCDVGVWKYSRHPNYFGEMETLLWWGIFVAASPVLEGAEYLVIFGPLFLTLLLLFVSGIPLLEASADKKHGNSGAYRSYKKTTSPLILFPRGVYGNLPGWFKTVFLFEFPFYSRNLPQEGRLQNSKEKEVKDD",glycan array binding signal (z-score),[1],2.33
same,glycan array binding signal (z-score),[2],-0.048
same,glycan array binding signal (z-score),[3],-0.438
same,glycan array binding signal (z-score),[4],0.226
same,glycan array binding signal (z-score),[5],-0.567
same,glycan array binding signal (z-score),[6],-0.573
same,glycan array binding signal (z-score),[7],2.65
same,glycan array binding signal (z-score),[8],3.17
same,glycan array binding signal (z-score),[9],-0.217
same,glycan array binding signal (z-score),Gal(a1-3)Gal(b1-4)Glc,3.4
same,glycan array binding signal (z-score),[10],-0.542
same,glycan array binding signal (z-score),[11],3.43
same,glycan array binding signal (z-score),[12],3.21
same,glycan array binding signal (z-score),[13],-0.213
same,glycan array binding signal (z-score),[14],-0.287
same,glycan array binding signal (z-score),[15],-0.354
same,glycan array binding signal (z-score),Gal(b1-4)Glc6S,2.95
same,glycan array binding signal (z-score),[16],-0.586
same,glycan array binding signal (z-score),[17],1.65
same,glycan array binding signal (z-score),[18],-0.494
same,glycan array binding signal (z-score),[19],-0.173
same,glycan array binding signal (z-score),[20],1.88
same,glycan array binding signal (z-score),Gal3S6S(b1-4)GlcNAc6S,0.919
same,glycan array binding signal (z-score),Gal4S(b1-4)GlcNAc,-0.333
same,glycan array binding signal (z-score),Gal4S6S(b1-4)GlcNAc,-0.444
same,glycan array binding signal (z-score),Gal6S(b1-3)GlcNAc6S,-0.282
same,glycan array binding signal (z-score),GalNAc(b1-4)GlcNAc,4.01
same,glycan array binding signal (z-score),GalNAc(b1-4)GlcNAc6S,-0.402
same,glycan array binding signal (z-score),GalNAc6S(b1-4)GlcNAc,0.513
same,glycan array binding signal (z-score),[21],-0.569
same,glycan array binding signal (z-score),[22],0.047
same,glycan array binding signal (z-score),[23],-0.322
same,glycan array binding signal (z-score),[24],-0.41
same,glycan array binding signal (z-score),GlcNAc(b1-6)GalNAc,-0.154
same,glycan array binding signal (z-score),[25],-0.641
same,glycan array binding signal (z-score),[26],-0.361
same,glycan array binding signal (z-score),[27],-0.508
same,glycan array binding signal (z-score),[28],-0.566
same,glycan array binding signal (z-score),[29],3.42
same,glycan array binding signal (z-score),[30],-0.402
same,glycan array binding signal (z-score),[31],1.23
same,glycan array binding signal (z-score),[32],-0.714
same,glycan array binding signal (z-score),[33],-0.428
same,glycan array binding signal (z-score),[34],-0.274
same,glycan array binding signal (z-score),[35],7.33
same,glycan array binding signal (z-score),[36],2.92
same,glycan array binding signal (z-score),Neu5Gc(a2-6)GalNAc,3.69
